Compounds without any hit were thinned out: in the full panel of roughly 79,000, 15% have a hit. Active and inactive are the calls of the source. Rule as the data show it: active = growth inhibition above about 70%; inactive = the rest.
Tests used:
[1] = NCI Yeast Anticancer Drug Screen. Data for the rad52 strain (AID 147);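 also: 0% = growth of vehicle-treated control cultures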; settings: S. cerevisiae rad52 mutant growth inhibition, active compounds read high
Method in brief: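 Compounds are applied to a genetically defined yeast strain lacking normal DNA damage repair, and inhibition of growth is expressed relative to cultures given vehicle only.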

[2] = NCI Yeast Anticancer Drug Screen. Data for the wt1 strain (AID 149);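 also: 0% = growth of vehicle-treated wt1 cultures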; settings: S. cerevisiae wt1 strain (SPY 50644) growth inhibition, active compounds read high
Method in brief: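 Vehicle-normalised growth inhibition; strain wt1; compound exposure.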

[3] = NCI Yeast Anticancer Drug Screen. Data for the rad50EPP+ strain (AID 151);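 also: 0% = growth of vehicle-treated control cultures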; settings: S. cerevisiae rad50 mutant strain, active compounds read high
Method in brief: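 Compounds were applied to the rad50EPP+ yeast strain, which bears a defined DNA repair alteration, and growth inhibition was determined relative to vehicle-treated cultures.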

[4] = NCI Yeast Anticancer Drug Screen. Data for the mgt1 strain (AID 153); settings: S. cerevisiae mgt1 mutant growth inhibition, active compounds read high
Method in brief: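 Strain: mgt1 yeast, one of a set carrying defined DNA damage repair or cell cycle control alterations. Compound-treated growth compared with vehicle.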

[5] = NCI Yeast Anticancer Drug Screen. Data for the rad50 strain (AID 155);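 also: 0% = growth of vehicle-only cultures of the same strain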; settings: S. cerevisiae rad50 strain growth inhibition, active compounds read high
Method in brief: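 A DNA repair-deficient yeast mutant serves as the test organism; compound-induced growth inhibition is calculated against vehicle-treated cells.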

[6] = NCI Yeast Anticancer Drug Screen. Data for the mec2-1 strain (AID 157); settings: S. cerevisiae mec2-1 strain, active compounds read high
Method in brief: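 Strain: mec2-1 (DNA repair/cell cycle alteration). Compound exposure, then growth measured; inhibition expressed relative to vehicle.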

[7] = NCI Yeast Anticancer Drug Screen. Data for the rad14 strain (AID 159);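 also: 0% = growth of vehicle-treated control cultures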; settings: S. cerevisiae rad14 strain growth inhibition, active compounds read high
Method in brief: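 Vehicle-treated cultures served as the baseline for growth inhibition of a DNA repair-mutant yeast strain exposed to each compound.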

[8] = NCI Yeast Anticancer Drug Screen. Data for the sgs1 mgt1 strain (AID 161);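 also: 0% = growth of cultures given vehicle only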; settings: S. cerevisiae sgs1 mgt1 strain, active compounds read high
Method in brief: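 Mutant yeast exposed to compound; growth scored against vehicle-only wells.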

[9] = NCI Yeast Anticancer Drug Screen. Data for the CLN2oe strain (AID 163);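 also: 0% = growth of vehicle-only control cultures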; settings: S. cerevisiae CLN2oe strain, active compounds read high
Method in brief: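 Growth of a genetically modified yeast strain is measured after compound exposure and compared with cultures given vehicle alone.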

[10] = NCI Yeast Anticancer Drug Screen. Data for the cln2 rad14 strain (AID 165);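 also: 0% = growth equal to vehicle treated cultures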; settings: S. cerevisiae cln2 rad14 strain, active compounds read high
Method in brief: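 Compounds are applied to the cln2 rad14 yeast strain, and growth is then compared with that of vehicle-treated cultures to give inhibition.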

[11] = NCI Yeast Anticancer Drug Screen. Data for the bub3 strain (AID 167); settings: S. cerevisiae bub3 mutant strain, active compounds read high
Method in brief: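 Inhibition values come from growth of compound-treated mutant yeast normalised to vehicle-treated controls.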

[12] = NCI Yeast Anticancer Drug Screen. Data for the wt2 strain (AID 169);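 also: 0% = growth of vehicle-treated yeast cultures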; settings: S. cerevisiae wt2 strain growth inhibition, active compounds read high
Method in brief: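 This strain belongs to a panel of yeast strains with defined genetic alterations in DNA damage repair or cell cycle control. Compounds are applied, and growth inhibition is measured against vehicle-treated cultures.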

[13] = NCI Yeast Anticancer Drug Screen. Data for the mlh1 strain (AID 171);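 also: 0% = growth of vehicle-treated control cultures of the same strain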; settings: S. cerevisiae mlh1 strain growth inhibition, active compounds read high
Method in brief: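 Growth of the mutant yeast strain after compound exposure, expressed as inhibition relative to vehicle-only controls.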

[14] = NCI Yeast Anticancer Drug Screen. Data for the sgs1 strain (AID 173);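 also: 0% = growth of vehicle-only control cultures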; settings: S. cerevisiae sgs1 mutant, active compounds read high
Method in brief: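 Growth of a yeast strain bearing a defined genetic alteration is measured after compound treatment. Inhibition is expressed relative to vehicle-only controls.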

[15] = NCI Yeast Anticancer Drug Screen. Data for the mlh1 rad18 strain (AID 175); settings: S. cerevisiae mlh1 rad18 strain growth inhibition, active compounds read high
Method in brief: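 Read-out is yeast growth inhibition, calculated against vehicle-only controls. The compound was applied to a strain engineered with DNA damage repair alterations.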

[16] = NCI Yeast Anticancer Drug Screen. Data for the rad18 strain (AID 177); settings: S. cerevisiae rad18 mutant growth inhibition, active compounds read high
Method in brief: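 Growth of the mutant yeast strain after compound exposure, normalised to vehicle-only cultures.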

[17] = at 5.0 µM (retest, dose inferred, filed as 0.5)
[18] = at 50.0 µM (retest, dose inferred, filed as 5.0)

Measured: growth inhibition

O=C(NNc1ccccc1)c1ccc(Cl)c(Cl)c1
inactive: [1]; at 1.2 µM -1% | [1]; at 3.7 µM 2% | [1]; at 11.0 µM 5% | [1]; at 33.0 µM 26% | [1]; at 100.0 µM 58% | [2]; at 1.2 µM 0% | [2]; at 3.7 µM -1% | [2]; at 11.0 µM 1% | [2]; at 33.0 µM 16% | [2]; at 100.0 µM 46% | [3]; at 1.2 µM -1% | [3]; at 3.7 µM 5% | [3]; at 11.0 µM 13% | [3]; at 33.0 µM 33% | [4]; at 1.2 µM -1% | [4]; at 3.7 µM -1% | [4]; at 11.0 µM 2% | [4]; at 33.0 µM 8% | [4]; at 100.0 µM 23% | [5]; at 1.2 µM 2% | [5]; at 3.7 µM 5% | [5]; [17] 4% | [5]; at 11.0 µM 11% | [5]; at 33.0 µM 21% | [5]; [18] -4% | [5]; at 50.0 µM 38.6% | [5]; at 100.0 µM 61% | [6]; at 1.2 µM -4% | [6]; at 3.7 µM -3% | [6]; [17] -9% | [6]; at 11.0 µM -5% | [6]; at 33.0 µM 2% | [6]; [18] 3% | [6]; at 50.0 µM 40.9% | [6]; at 100.0 µM 23% | [7]; at 1.2 µM -2% | [7]; at 3.7 µM -2% | [7]; at 11.0 µM 3% | [7]; at 33.0 µM 4% | [7]; at 100.0 µM 23% | [8]; [17] 5% | [8]; [18] 19% | [8]; at 50.0 µM 44.2% | [9]; at 1.2 µM -7% | [9]; at 3.7 µM -3% | [9]; at 11.0 µM 0% | [9]; at 33.0 µM 14% | [9]; at 100.0 µM 40% | [10]; [17] 31% | [10]; [18] 18% | [10]; at 50.0 µM 0.2% | [11]; at 1.2 µM -5% | [11]; at 3.7 µM -2% | [11]; [17] -5% | [11]; at 11.0 µM -7% | [11]; at 33.0 µM 2% | [11]; [18] 13% | [11]; at 50.0 µM 30.3% | [11]; at 100.0 µM 14% | [12]; at 1.2 µM 1% | [12]; at 3.7 µM -1% | [12]; at 11.0 µM 2% | [12]; at 33.0 µM 15% | [12]; at 100.0 µM 37% | [13]; at 1.2 µM -2% | [13]; at 3.7 µM -3% | [13]; at 11.0 µM -3% | [13]; at 33.0 µM 8% | [13]; at 100.0 µM 47% | [14]; at 1.2 µM -3% | [14]; at 3.7 µM -3% | [14]; at 11.0 µM -1% | [14]; at 33.0 µM 17% | [14]; at 100.0 µM 47% | [15]; [17] 6% | [15]; [18] 61% | [15]; at 50.0 µM 44.9% | [16]; at 1.2 µM 2% | [16]; at 3.7 µM 4% | [16]; at 11.0 µM 6% | [16]; at 33.0 µM 37%
active: [3]; at 100.0 µM 74% | [16]; at 100.0 µM 88%

Oc1ccc2c(c1)C(O)CCCC2 (stereo unspecified)
inactive: [1]; at 1.2 µM 5% | [1]; at 3.7 µM 9% | [1]; at 11.0 µM 25% | [1]; at 33.0 µM 38% | [2]; at 1.2 µM -3% | [2]; at 3.7 µM -7% | [2]; at 11.0 µM -4% | [2]; at 33.0 µM -1% | [2]; at 100.0 µM 18% | [3]; at 1.2 µM 10% | [3]; at 3.7 µM 25% | [3]; at 11.0 µM 40% | [3]; at 33.0 µM 53% | [4]; at 1.2 µM -2% | [4]; at 3.7 µM 1% | [4]; at 11.0 µM 4% | [4]; at 33.0 µM 17% | [5]; at 1.2 µM 4% | [5]; at 3.7 µM 16% | [5]; [17] 31% | [5]; at 11.0 µM 28% | [5]; at 33.0 µM 46% | [6]; at 1.2 µM -3% | [6]; at 3.7 µM -1% | [6]; [17] 6% | [6]; at 11.0 µM 2% | [6]; at 33.0 µM 7% | [6]; at 50.0 µM 58.6% | [6]; at 100.0 µM 46% | [7]; at 1.2 µM 5% | [7]; at 3.7 µM 13% | [7]; at 11.0 µM 23% | [7]; at 33.0 µM 43% | [8]; [17] 65% | [8]; at 50.0 µM 34.1% | [9]; at 1.2 µM -4% | [9]; at 3.7 µM -6% | [9]; at 11.0 µM -3% | [9]; at 33.0 µM 7% | [9]; at 100.0 µM 42% | [10]; [17] 0% | [10]; [18] 36% | [10]; at 50.0 µM 35.4% | [11]; at 1.2 µM -9% | [11]; at 3.7 µM -8% | [11]; [17] 30% | [11]; at 11.0 µM -9% | [11]; at 33.0 µM -2% | [11]; at 50.0 µM 66.2% | [11]; at 100.0 µM 35% | [12]; at 1.2 µM -5% | [12]; at 3.7 µM -4% | [12]; at 11.0 µM 25% | [12]; at 33.0 µM 4% | [12]; at 100.0 µM 69% | [13]; at 1.2 µM 2% | [13]; at 3.7 µM 10% | [13]; at 11.0 µM 15% | [13]; at 33.0 µM 29% | [14]; at 1.2 µM 5% | [14]; at 3.7 µM 19% | [14]; at 11.0 µM 24% | [14]; at 33.0 µM 43% | [16]; at 1.2 µM 2% | [16]; at 3.7 µM 10% | [16]; at 11.0 µM 20% | [16]; at 33.0 µM 36%
active: [1]; at 100.0 µM 86% | [3]; at 100.0 µM 71% | [4]; at 100.0 µM 71% | [5]; [18] 97% | [5]; at 50.0 µM 77.8% | [5]; at 100.0 µM 91% | [6]; [18] 82% | [7]; at 100.0 µM 95% | [8]; [18] 98% | [11]; [18] 96% | [13]; at 100.0 µM 90% | [14]; at 100.0 µM 93% | [15]; [17] 87% | [15]; [18] 99% | [15]; at 50.0 µM 86.8% | [16]; at 100.0 µM 90%
